The source of these data is PubChem BioAssay (EPA / NIEHS).

Results filed as inconclusive are left out. The source made the active and inactive calls. Rule for the calls: active = hit-call score of the fitted dose curve at least 0.9, where 1 is the maximum; inconclusive = response in the unintended direction; inactive = score below 0.9.

The AC50 is the concentration giving half of the maximal activity seen.

Sequence of rat Corticotropin Releasing Factor Receptor (CRF), Crhr1 (gene 58959) (P35353 whole entry, looked up): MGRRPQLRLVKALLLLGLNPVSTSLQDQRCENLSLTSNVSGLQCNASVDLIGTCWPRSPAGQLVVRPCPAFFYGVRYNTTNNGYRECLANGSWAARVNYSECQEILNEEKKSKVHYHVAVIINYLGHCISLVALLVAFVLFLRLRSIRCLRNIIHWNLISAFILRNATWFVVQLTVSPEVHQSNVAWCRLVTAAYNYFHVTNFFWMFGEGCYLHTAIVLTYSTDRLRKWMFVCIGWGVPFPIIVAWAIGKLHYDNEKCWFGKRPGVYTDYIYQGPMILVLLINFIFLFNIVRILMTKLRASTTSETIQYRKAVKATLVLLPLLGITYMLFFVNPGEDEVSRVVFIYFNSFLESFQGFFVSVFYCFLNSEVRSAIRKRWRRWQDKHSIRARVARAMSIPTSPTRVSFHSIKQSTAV

One assay concerns rat Monoamine Oxidase, MAO-A, Central (MAOAC), gene 29253. Briefly: NVS_ENZ_rMAOAC: NovaScreen (NVS) Enzymatic Assay for rat Monoamine Oxidase, MAO-A, Central (MAOAC) (AID 2283243).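 Note: potency refers to inhibition seen as signal drop below DMSO baseline.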 The method, boiled down:
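Steps: rat brain protein extract dosed with test chemical (25 uM, duplicate, primary); incubated 1.5 h; radiolabelled product separated from substrate and counted. Signal loss versus DMSO scored as inhibition.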
In the case of `CC=Cc1ccc(OCC)c(O)c1`, the AC50 is 20.3 µM (active).

Take `CCNc1nc(N)nc(Cl)n1`: the AC50 is 37.6 µM (active).

As for `CC(=O)CCc1ccc(O)cc1`, the half-maximal activity concentration (AC50) was 17.5 µM (active).

For the compound `O=c1c2ccccc2oc2ccccc12`, the AC50 is 7.58 µM (active).

Take `Cc1cc(C)c(C=O)c(C)c1`: the AC50 is 19.9 µM (active).

For the compound `Nc1ccc(Oc2cccc(Oc3ccc(N)cc3)c2)cc1`, the AC50 was 22.7 µM (active).

Regarding `O=[N+]([O-])c1ccc(O)cc1C(F)(F)F`, the AC50 is 21.1 µM (active).

For `O=C(c1ccccc1)c1ccc(O)cc1O`, the AC50 was 21 µM (active).

As to `Oc1cccc2ccccc12`, the AC50 was 15.4 µM (active).

As to `c1ccc2cc3ccccc3cc2c1`, the AC50 was 25 µM (active).

`CCCCCCCCCCCCCCCCO`: the outcome was inactive.

Take `Cc1ccc2sc3cccc(C)c3c2c1`: the result was inactive.

Take `Cc1c(Cl)c(=O)oc2cc(O)ccc12`: the AC50 was 12.2 µM (active).

As to `Oc1ccc(Nc2ccccc2)cc1`, the AC50 was 17.7 µM (active).

Consider `COC(=O)c1ccccc1C(=O)O`, for which the compound was classed as inactive.

Regarding `CN1CN(C)CN(C)C1`, the result was inactive.

Take `CN(CCOc1ccc(CC2SC(=O)NC2=O)cc1)c1ccccn1` (stereo not given): the AC50 was 12.9 µM (active).

`Oc1cccc2c(O)cccc12`: the AC50 is 25 µM (active).

Turning to `CC(=O)Nc1ccc(C(=O)CCl)cc1`, the AC50 was 5.58 µM (active).

With `CC(=O)Nc1ccc(N=Nc2cc(C)ccc2O)cc1`, the AC50 was 0.0709 µM (active).

As to `O=C1c2ccccc2C(=O)c2c(Cl)cccc21`, the AC50 was 3.72 µM (active).

On to `COc1ccc2nc(N)sc2c1`, for which the AC50 is 9.33 µM (active).

On to `CCCCCCCCCCCCCC[N+](C)(C)C`, for which the AC50 was 31.1 µM (active).

In the case of `CCOc1ccc(NC(N)=O)cc1`, the AC50 is 16.6 µM (active).

Take `Nc1ccc(Cl)c([N+](=O)[O-])c1`: the AC50 is 12.8 µM (active).

Take `CCOC(=O)CC(CC(=O)OCC)(OC(C)=O)C(=O)OCC`: the AC50 was 25 µM (active).

The test system of a further assay is guinea pig Atrionatriuretic Peptide Receptor A (ANPA), gene 100135578. Briefly: NVS_GPCR_gANPA: NovaScreen (NVS) G Protein-Coupled Receptor Assay for guinea pig Atrionatriuretic Peptide Receptor A (ANPA) (AID 2283291). In short, it runs like this: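 Radioligand binding to guinea pig cerebellar membranes was measured after 1 h by filter-based scintillation counting. Chemicals were tested in duplicate at 25 uM, with hits run in concentration-response to a maximum of 50 uM. Binding loss was fitted against DMSO.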
In the case of `COCc1nnc(-c2ccc[n+]([O-])c2)n1-c1c(Cl)c(Cl)cc2[nH]c(=O)c(=O)[nH]c12`, the result was inactive.

`COCC(C)O` (stereo not given): the compound was called inactive.

Take `CCCCCCCCCCCCCCCCO`: the compound was classed as inactive.

As to `Clc1cc(Cl)c(Cl)cc1Cl`, the compound was classed as inactive.

Turning to `Oc1ccc2c(c1)OC[C@@H](N1CCC(O)(c3ccc(F)cc3)CC1)[C@H]2O`, the result was inactive.

In the case of `O=C(OCCCCCCOC(=O)c1ccccc1)c1ccccc1`, the compound was called inactive.

The next assay concerns the target rat Corticotropin Releasing Factor Receptor (CRF), Crhr1 (gene 58959) (UniProt P35353). Briefly: NVS_GPCR_rCRF: NovaScreen (NVS) G Protein-Coupled Receptor Assay for rat Corticotropin Releasing Factor Receptor (CRF) (AID 2283300). The method, boiled down:
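Rat cortical membranes used as receptor source in a radioligand competitive displacement binding assay; scintillation read 2 h after dosing. Primary screen run in duplicate at 25 uM; loss of signal versus DMSO baseline indicates binding.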
On to `CCNc1nc(N)nc(Cl)n1`, for which the outcome was inactive.

For the compound `OCCO`, the outcome was inactive.

As for `COCCOCCOCCOC`, the compound was called inactive.
